Laboratory results taken from PubChem BioAssay (NCI).
Compounds without any hit were thinned out: in the full panel of roughly 79,000, 15% have a hit. Cut-off read from the data, not from the text of the source: active = growth inhibition above about 70%; inactive = the rest.

Legend:
[1] = NCI Yeast Anticancer Drug Screen. Data for the rad50 strain (AID 155);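 note: 0% = growth of vehicle-only cultures of the same strain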; conditions: S. cerevisiae rad50 strain growth inhibition; at 50.0 µM; hits give high values
How it was run: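 Vehicle-treated cultures provide the reference for the growth inhibition reported for compound-exposed, repair-deficient yeast.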

[2] = NCI Yeast Anticancer Drug Screen. Data for the mec2-1 strain (AID 157); conditions: S. cerevisiae mec2-1 strain, at 50.0 µM, hits give high values
How it was run: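 Mutant yeast (mec2-1) grown with compound; growth inhibition relative to vehicle control reported.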

[3] = NCI Yeast Anticancer Drug Screen. Data for the sgs1 mgt1 strain (AID 161);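 note: 0% = growth of cultures given vehicle only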; conditions: S. cerevisiae sgs1 mgt1 strain, at 50.0 µM, hits give high values
How it was run: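 Compounds are added to genetically altered yeast, and growth is compared with cultures given vehicle alone to give percent inhibition.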

[4] = NCI Yeast Anticancer Drug Screen. Data for the cln2 rad14 strain (AID 165);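 note: 0% = growth equal to vehicle treated cultures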; conditions: S. cerevisiae cln2 rad14 strain, at 50.0 µM, hits give high values
How it was run: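 Readout is yeast growth inhibition versus vehicle-treated controls, using a strain with cln2 and rad14 alterations exposed to compound.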

[5] = NCI Yeast Anticancer Drug Screen. Data for the bub3 strain (AID 167); conditions: S. cerevisiae bub3 mutant strain, at 50.0 µM, hits give high values
How it was run: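 Mutant yeast screening strain plus compound; vehicle-treated cultures serve as the 0% inhibition reference.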

[6] = NCI Yeast Anticancer Drug Screen. Data for the mlh1 rad18 strain (AID 175); conditions: S. cerevisiae mlh1 rad18 strain growth inhibition; at 50.0 µM; hits give high values
How it was run: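 Genetically defined yeast (DNA repair-deficient) exposed to compounds; growth inhibition determined relative to vehicle.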

Measured: growth inhibition

C/C(=N\NC(N)=O)c1sc(-c2nc(C)c(/C(C)=N/NC(N)=O)s2)nc1C
inactive: [1] 32.8% | [2] 22.8% | [3] 20.9% | [4] 43.3% | [5] -16.1% | [6] 27.5%

CC(C)(C#N)CCCCC(N)=O
inactive: [1] -1.4% | [2] -13.4% | [3] -12.2% | [4] -6.1% | [5] -19.1% | [6] -10.7%

O=S(=O)(O)c1cc(O)c(N=NC2S(=O)(=O)OCCOS2(=O)=O)c2ccccc12
inactive: [1] 7.45% | [2] 2.7% | [3] 31.2% | [4] -9.2% | [5] 16.8% | [6] -4.05%

O.O.[Cl][Pt+2][Cl].[NH-]CC1(C[NH-])CCCCC1
inactive: [1] 10.4% | [2] 5.7% | [3] 11.8% | [4] 18.5% | [5] 8.75% | [6] -30.1%

C=CCC(CC=C)(C(=O)Nc1ccc2nc(C)cc(N)c2c1)C(=O)Nc1ccc2nc(C)cc(N)c2c1
inactive: [1] 2.05% | [2] 24.7% | [3] 22.1% | [4] 20.1% | [5] 12.4% | [6] -10.1%

O=C(CCc1cc(O)cc(O)c1)NCCc1cc(O)cc(O)c1
inactive: [1] 6.55% | [2] 5.9% | [3] 17.4% | [4] 26.4% | [5] 8.8% | [6] -46%

COc1cc(C(=O)NC2CCc3cc(OC)c(OC)c(OC)c3-c3ccc(OC)c(=O)cc32)cc(OC)c1OC (stereo unspecified)
inactive: [1] 26.4% | [2] -9.65% | [3] 3% | [4] 12.2% | [5] 0.05% | [6] 5.35%

CCc1nc2c(cnn2C)c(=O)n1-c1ccccc1
inactive: [1] -5% | [2] -6.35% | [3] -1.2% | [4] 3.9% | [5] 10.6% | [6] 7.55%

c1c2c(cc3c1OCN(C1CC1)C3)OCN(C1CC1)C2
inactive: [1] 0.7% | [2] 5.6% | [3] 10% | [4] -19.2% | [5] -13.8% | [6] -3.35%

NCCCCCC(CCN)SCC1OC(n2cnc3c(N)ncnc32)C(O)C1O (stereo unspecified)
inactive: [1] 17.6% | [2] -2.45% | [3] -5.1% | [4] -7.45% | [5] -0.95% | [6] 25.9%

O=C(Nc1nncs1)c1ccncc1
inactive: [1] -14.8% | [2] -5.75% | [3] -13.2% | [4] 7.1% | [5] -28.8% | [6] -46.1%

COc1ccc(C2Cc3cc(OC)c(OC)cc3C(c3ccccc3)N2)cc1OC (stereo unspecified)
inactive: [1] 8.7% | [2] 18.7% | [3] 16.7% | [4] 12.5% | [5] -1.25% | [6] 30.5%

CCCCC(CN(C)C)C(=O)/C=C/c1ccccc1 (stereo unspecified)
inactive: [1] 23.2% | [2] 2.9% | [3] 32.9% | [4] -0.7% | [5] 17.4% | [6] 27.8%

Cc1cc(C)c(C(C)(C)O)c(C)c1
inactive: [1] 8.45% | [2] 0% | [3] 3.9% | [4] 22.4% | [5] -1.65% | [6] 1.1%

BrC/C(=N\N1CCCCC1)c1ccc(Br)cc1
inactive: [1] 6.55% | [2] -7.95% | [3] -8.05% | [4] 24.6% | [5] 16.6% | [6] 14%

CC(=O)OC1OC(C)C(OC(=O)c2ccccc2)C1OC(C)=O (stereo unspecified)
inactive: [1] 21.1% | [2] -3.15% | [3] 2.3% | [4] -1.25% | [5] 6.25% | [6] 33.6%

CN(C)CCCNc1nc(Cl)nc2nc(-c3ccccc3)c(-c3ccccc3)nc12
inactive: [1] 50.2% | [2] 31% | [3] 60.5% | [4] 36% | [5] 28.9% | [6] 61.2%

COc1ccc(N=Cc2cc(OC)c(OC)c(OC)c2)cc1
inactive: [1] -12.4% | [2] -9.6% | [3] 1.5% | [4] -3.55% | [5] -12.9% | [6] 0.95%

Cn1c2ccccc2c2nnc(N/N=C/c3cccs3)nc21
inactive: [1] -15.6% | [2] -9.2% | [3] -9.6% | [4] -32.2% | [5] -10.6% | [6] 10.7%

Cn1nnc(/N=C/c2ccccc2)n1
inactive: [1] 5.85% | [2] -8.1% | [3] -6.25% | [4] -19.1% | [5] 4.75% | [6] 11.4%

O=C1CSC(c2cccs2)N1CCN1C(=O)CSC1c1cccs1 (stereo unspecified)
inactive: [1] 4.65% | [2] -2.1% | [3] -6.2% | [4] -6.75% | [5] 1.1% | [6] -0.25%
